# From PubChem BioAssay (Tox21)
# Several values for one entry are separate records, joined by “and”; a condition that tells them apart may be missing. Equal values may be shown once. Results filed as inconclusive are left out. A number with no mark means an inactive call. Activity calls are given as the source filed them. Unless noted, calls come from the whole dose curve.
# Tested on: not listed separately
# Assay: qHTS assay to identify small molecule antagonists of the sonic hedgehog signaling (Shh) pathway (AID 1259369); note: nearly all actives have a fitted effect of over 45% in size; note: potency is the fitted concentration of half-maximal effect
# Settings: NIH/3T3 Gli1-Luc reporter, Shh antagonist, luminescence 24 h; series mostly up to 92.4 µM; activity change, negative = inhibition: at the top concentration
# Outline: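 Screening used 3T3Gli1-Luc cells at 2,000 per well, compounds delivered in DMSO, and conditioned medium as agonist stimulus; plates incubated 24hr at 37 C and 5% CO2 before a 30min luciferase step.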
# % is set by controls: 0 for no effect and ±100 for the full control effect.
Structure (SMILES),Potency,"activity change, negative = inhibition"
CC1=C2C[C@H]3[C@@H](CC=C4C[C@@H](O)CC[C@@]43C)[C@@H]2CC[C@]12O[C@@H]1C[C@H](C)CN[C@H]1[C@H]2C,0.266 µM (active),
CCCCC(CC)COC(=O)c1ccccc1C(=O)OCC(CC)CCCC (configuration not stated),,30%
c1csc(-c2ccc(-c3cccs3)s2)c1,,0%
CC[N+]1(CC)CCC(OC(=O)C(O)(c2ccccc2)c2ccccc2)C1 (configuration not stated),,33.9% [at 42.5 µM]
CNC(C)(C)Cc1ccccc1,,5.04% [at 42.5 µM]
CCCCON=O,,0.393%
CNC(=O)O/N=C(\C)C(C)S(C)(=O)=O (configuration not stated),282 µM (active),
N#CCCl,,-4.16%
C[C@]12Cc3cn[nH]c3C[C@@H]1CC[C@@H]1[C@@H]2CC[C@@]2(C)[C@H]1CC[C@]2(C)O,13.3 µM (active),
CC1CCCC1,,-15.5%
CCOP(=O)(Sc1ccccc1)Sc1ccccc1,,-11%
Clc1ccc(C(c2ccc(Cl)cc2)C(Cl)Cl)cc1,34.4 µM (active),
CCCN,,14.4%
O=S1(=O)OCC2C(CO1)C1(Cl)C(Cl)=C(Cl)C2(Cl)C1(Cl)Cl (configuration not stated),,-28.6%
CC(Cc1ccc2c(c1)OCO2)NO (configuration not stated),,20.2%
CN=C=O,,17.1%
CN(C)CCc1c[nH]c2ccccc12,,-15.9%

Structure (SMILES),Potency,"activity change, negative = inhibition"
ClC1(Cl)C2(Cl)C3(Cl)C4(Cl)C(Cl)(Cl)C5(Cl)C3(Cl)C1(Cl)C5(Cl)C24Cl (configuration not stated),,22.6%
CN1C(=O)[C@@H](NC(=O)c2cc3ccccc3[nH]2)N=C(c2ccccc2)c2ccccc21,,-4.63% [at 42.5 µM]
COP(=S)(OC)Oc1nc(Cl)c(Cl)cc1Cl,,-22.5%
O=P(Cl)(Cl)Cl,,2.27%
COP(=O)(OC)O/C(=C\Cl)c1cc(Cl)c(Cl)cc1Cl,,-15.2%
O=c1[nH]c(Cl)c(Cl)cc1Cl,,-11.9%
CCN(CC)C(=S)S,5.49 µM (active) and 2.42 µM (active),
Clc1c(Cl)c(Cl)c(Cl)c(Cl)c1Cl,,3.84% [at 8.39 µM]
CCNS(=O)(=O)C(F)(F)C(F)(F)C(F)(F)C(F)(F)C(F)(F)C(F)(F)C(F)(F)C(F)(F)F,32.9 µM (active),
Cc1c([N+](=O)[O-])c(C)c([N+](=O)[O-])c(C(C)(C)C)c1[N+](=O)[O-],,-6.3%
CN1CCc2cc(Cl)c(O)cc2[C@H]2c3ccccc3CC[C@@H]21,,-5.57% [at 42.5 µM]
O=C1C2(Cl)C3(Cl)C4(Cl)C(Cl)(Cl)C5(Cl)C3(Cl)C1(Cl)C5(Cl)C24Cl (configuration not stated),12 µM (active) and 29.3 µM (active),
O=S(=O)(NS(=O)(=O)C(F)(F)F)C(F)(F)F,2.43 µM (active),
CCO/N=C(\CC)C1=C(O)CC(c2c(C)cc(C)cc2C)CC1=O (configuration not stated),5.45 µM (active),
ClC1=C(Cl)[C@]2(Cl)[C@@H]3[C@H]4C[C@H]([C@@H]5O[C@H]45)[C@@H]3[C@@]1(Cl)C2(Cl)Cl,24.3 µM (active),
c1ccc2c(c1)cc1ccc3cccc4ccc2c1c34,,33.9%
CSC(C)(C)/C=N/O,,4.27%

# Target: Estrogen receptor beta (Homo sapiens) (UniProt Q92731)
# Assay: qHTS assay to identify small molecule agonists of the estrogen receptor beta (ER-beta) signaling pathway (AID 1259377; active = well fitted activation curve with a large enough effect in the signal ratio in the repeat runs, not every such curve was filed as active; the % refers to the signal ratio)
# Settings: ER-beta-UAS-bla HEK293T, beta-lactamase FRET ratio, 16 h; series mostly up to 92.4 µM; activation: at the top concentration
# Outline: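 Measured by fluorescence intensity from a B/G FRET beta-lactamase substrate (2 h, room temperature) in ER-beta-UAS-bla HEK293T cells treated with DMSO-dissolved compounds for 16 hr at 37C and 5% CO2.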
# Estrogen receptor beta (Homo sapiens), sequence (Q92731 whole entry, looked up): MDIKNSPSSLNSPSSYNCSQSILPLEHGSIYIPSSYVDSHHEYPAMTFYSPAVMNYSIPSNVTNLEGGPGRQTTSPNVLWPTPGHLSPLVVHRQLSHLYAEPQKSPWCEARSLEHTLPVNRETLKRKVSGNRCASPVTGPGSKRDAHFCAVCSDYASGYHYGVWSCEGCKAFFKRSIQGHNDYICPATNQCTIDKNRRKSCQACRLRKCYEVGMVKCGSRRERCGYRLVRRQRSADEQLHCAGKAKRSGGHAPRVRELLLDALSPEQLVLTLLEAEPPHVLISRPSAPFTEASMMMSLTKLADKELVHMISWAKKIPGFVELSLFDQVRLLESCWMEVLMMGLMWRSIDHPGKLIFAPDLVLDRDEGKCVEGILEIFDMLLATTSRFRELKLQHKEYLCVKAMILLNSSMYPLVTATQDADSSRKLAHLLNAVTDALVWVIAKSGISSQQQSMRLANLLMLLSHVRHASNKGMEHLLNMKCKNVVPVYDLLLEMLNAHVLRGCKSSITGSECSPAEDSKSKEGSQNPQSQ
row,Structure (SMILES),activation [%]
1,CCOP(=S)(OCC)Oc1cc(C)nc(N(CC)CC)n1,2.63
2,Cc1cc2c3c(c1)C(c1ccccc1)=N[C@@H](NC(=O)c1ccncc1)C(=O)N3CC2,1.75
3,CCOP(=S)(OCC)SC(CCl)N1C(=O)c2ccccc2C1=O (configuration not stated),-1.7
